Source: PubChem BioAssay (NCI)
Compounds without any hit were thinned out: in the full panel of roughly 83,000, 20% have a hit.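 Single-dose data. Exposure time 48 hours. Values below 10 considered active.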 Calls of active or inactive are those of the source.

These molecules were tested on NCI-H322M lung (assay: NCI-60 one-dose screen, 48 h (100 = growth as untreated, 0 = no growth, -100 = all killed)). Details: 10 µM unless noted.
In the case of `CCC(C)(C)c1ccc(OCCCCN2CCN(c3ccncc3)CC2)cc1`, the growth is reported as 83.9% (inactive). With `COc1ccc(C(=O)/C=C/c2ccc(Oc3nc(Nc4ccc(F)cc4)nc(N(C)C)n3)c(OC)c2)cc1` the growth was 80.4% (inactive). With `S=c1c2ccccc2nc2n1CCc1c-2[nH]c2ccccc12` the growth was 60.6% (inactive). `CCOC(=O)COc1c(OC)c(OC)cc2oc(-c3cccc(C(=O)Nc4ccc(Cl)cc4)c3)cc(=O)c12` was tested, and the growth was 108% (inactive).

The molecules below were run on HOP-62 NSCLC in the same assay as above. Details: 10 µM unless noted.
`C/C(=N\N=C1/C(=O)Nc2ccc(Cl)cc21)c1ccc2c(c1)Nc1ccccc1S2` was tested, and the growth was 19.3% (inactive). `CCCSc1nc(NCCc2c[nH]c3ccccc23)c(C#N)c(-c2ccc(F)cc2)n1` was tested, and the growth was 40.4% (inactive). For `COc1cc(C2CC(c3cc(OC)c(OC)c(OC)c3)=NN2C(C)=O)ccc1OCc1ccccc1` (configuration not stated), the growth was 70.2% (inactive). `Cc1cc2c(cc1Cl)C(=O)/C(=C/c1ccccc1)O2` was tested, and the growth was 21.8% (inactive). For `COc1ccc2[nH]cc(-c3nc(N)nnc3-c3cn(C)c4ncccc34)c2c1`, the growth was 62.4% (inactive). With `Cc1ccc(C(=O)CSc2nc3ccc(F)cc3c(=O)n2-c2ccc(Cl)cc2)cc1` the growth was -17.1% (active). For `CCCCSc1nc(NCCc2c[nH]c3ccccc23)c(C#N)c(-c2ccccc2)n1`, the growth was 39.7% (inactive). In the case of `Cn1cc(-c2nc(N)nnc2-c2c[nH]c3ccc(Br)cc23)c2cccnc21`, the growth is reported as 53.2% (inactive). With `CN(C)CCOc1ccc(C(=O)C2[C@H](c3ccc(Cl)cc3)[C@@H](c3ccccc3)NC23C(=O)Nc2ccc(Br)cc23)cc1` (some centres not stated) the growth was 75.9% (inactive). For `CN1CCN(/C(=N\c2sc(-c3ccccc3)nc2-c2ccccc2)c2ccccc2)CC1`, the growth was 97.1% (inactive). `CCCSc1nc(NCCc2c[nH]c3ccccc23)c(C#N)c(-c2ccccc2)n1` was tested, and the growth was 65.4% (inactive). With `CCN(CC)c1ccnc(CNCCSC(c2ccccc2)(c2ccccc2)c2ccc(OC)cc2)c1` the growth was -10.2% (active). In the case of `COc1cc2oc(-c3cccc(C(=O)Nc4cccc([N+](=O)[O-])c4)c3)cc(=O)c2c(OC)c1OC`, the growth is reported as -13.4% (active). `O=C(COc1ccc(NC(=O)Nc2ccc(Cl)c(Cl)c2)cc1)N=Nc1c(O)[nH]c2ccc([N+](=O)[O-])cc12` was tested, and the growth was 76.4% (inactive). For `COc1cc(-c2nc3cc(Cl)c(Cl)cc3[nH]2)ccc1OCc1nnc(-c2cccs2)o1`, the growth was 77.8% (inactive). `CCCCCCCCc1ccc(C(=O)Nc2ccc(C)cc2C(=O)O)cc1C` was tested, and the growth was 96.2% (inactive). For `CCOP(=O)(OCCCl)c1nc(-c2ccc(C)cc2)oc1NCc1ccccc1` (configuration not stated), the growth was 93.9% (inactive). `NS(=O)(=O)c1ccc(N=Nc2c(O)n(CC(=O)Nc3ccccc3)c3ccccc23)cc1` was tested, and the growth was 10.8% (inactive). With `CC1(C)CC[C@]2(C(=O)Nc3ccccc3)CC[C@]3(C)C(=CCC4[C@@]5(C)C[C@@H](O)[C@H](O)[C@@](C)(CO)C5CC[C@]43C)C2C1` (some centres not stated) the growth was 75.3% (inactive). With `COc1ccccc1C(=O)NN1C(=O)/C(=C/C2=Cc3ccccc3OC2)SC1=S` the growth was 106% (inactive). With `COc1ccc(NC(=O)[C@H](CO)NC(=O)OC(C)(C)C)cc1C(=O)Nc1cccc(C2CC(=O)c3c(cc(OC)c(OC)c3OC)O2)c1` (some centres not stated) the growth was 83% (inactive). `COc1ccc(C2(SCCNCc3cc(N(C)C)ccn3)c3ccccc3C=Cc3ccccc32)cc1` was tested, and the growth was 40% (inactive). `COc1ccc2[nH]c(O)c(N=NC(=O)COc3ccc(NC(=O)Nc4ccccc4)cc3)c2c1` was tested, and the growth was -6% (active). For `COc1cc(/C=C/C(=O)c2ccc(C)cc2)ccc1Oc1nc(Nc2ccc(F)cc2)nc(N(C)C)n1`, the growth was 86.4% (inactive). `CCN(CC)CCOc1ccc(Nc2ncc3cc(-c4ccc(O)c(C#N)c4)c(=O)n(C)c3n2)cc1` was tested, and the growth was 91.1% (inactive). `CC(/C=C1\SC(=S)N(CCCC(=O)NC(CC(C)C)C(=O)O)C1=O)=C\c1ccccc1` (configuration not stated) was tested, and the growth was 110% (inactive). With `COc1cc2c(c(OC)c1OC)C(=O)CC(c1cccc(NC(=O)c3cc(N)ccc3Cl)c1)O2` (configuration not stated) the growth was 77.3% (inactive). For `CC(=O)OC[C@@]1(C)C2CC[C@]3(C)C(CC=C4C5CC(C)(C)CC[C@]5(C(=O)Nc5cccc(C)c5)CC[C@]43C)[C@@]2(C)C[C@@H](OC(C)=O)[C@@H]1OC(C)=O` (some centres not stated), the growth was 40.4% (inactive). `CCCCc1c(Nn2cnnn2)no[n+]1[O-]` was tested, and the growth was 81.6% (inactive). With `CC(C)Sc1nc(NCCc2c[nH]c3ccccc23)c(C#N)c(-c2ccc(F)cc2)n1` the growth was 51.9% (inactive). For `C=C1CCC2C3(C)COC(c4ccc(F)cc4)OC3CCC2(C)C1CC(O)C1=CCOC1=O` (configuration not stated), the growth was 81.7% (inactive). For `NS(=O)(=O)c1ccc(N=Nc2c(O)n(CC(=O)Nc3ccccc3Cl)c3ccccc23)cc1`, the growth was 17.6% (inactive). With `Cc1ccccc1[C@H]1C(C(=O)c2ccc(Cl)cc2)C2(N[C@@H]1c1ccccc1)C(=O)Nc1ccc(Cl)cc12` (some centres not stated) the growth was -63.7% (active). In the case of `CCCCCCCCc1ccc(S(=O)(=O)Nc2ccc(CC)cc2C(=O)O)cc1`, the growth is reported as 99.6% (inactive). In the case of `CCC(C)(C)c1ccc(OCCCCN2CCN(c3ccncc3)CC2)cc1`, the growth is reported as 37.4% (inactive). For `COc1ccc(C(=O)/C=C/c2ccc(Oc3nc(Nc4ccc(F)cc4)nc(N(C)C)n3)c(OC)c2)cc1`, the growth was 100% (inactive). For `S=c1c2ccccc2nc2n1CCc1c-2[nH]c2ccccc12`, the growth was 38.5% (inactive). `CCOC(=O)COc1c(OC)c(OC)cc2oc(-c3cccc(C(=O)Nc4ccc(Cl)cc4)c3)cc(=O)c12` was tested, and the growth was 54.9% (inactive).
